Reference: PubChem BioAssay AID1851 (National Center for Advancing Translational Sciences (NCATS), 2009)
Among all 16,000 compounds or so, about 2,600 (16%) were called active. Not shown: some 20% with an inconclusive outcome. Only a sample is shown. Unmarked numbers belong to inactive results. The call rests on the fitted dose curve; in most records, active means well fitted curve in the direction sought with a large enough effect; inconclusive means small, poorly fitted or top-dose-only effect, or effect the other way; inactive means no such curve, though single readings can be large or run the other way. Square brackets hold non-standard residues; d marks the D form. Peptide text beside a SMILES is read from it.

These molecules were tested against Cytochrome P450 2D6 (Homo sapiens) (UniProt P10635) (assay: Cytochrome panel assay with activity outcomes). Conditions: recombinant CYP, pro-luciferin dealkylation, luminescence, p450-cyp2d6; series mostly up to 57.1 µM; activity, negative = inhibition: at the top concentration.
Sequence of Cytochrome P450 2D6 (Homo sapiens) (P10635 whole entry, looked up): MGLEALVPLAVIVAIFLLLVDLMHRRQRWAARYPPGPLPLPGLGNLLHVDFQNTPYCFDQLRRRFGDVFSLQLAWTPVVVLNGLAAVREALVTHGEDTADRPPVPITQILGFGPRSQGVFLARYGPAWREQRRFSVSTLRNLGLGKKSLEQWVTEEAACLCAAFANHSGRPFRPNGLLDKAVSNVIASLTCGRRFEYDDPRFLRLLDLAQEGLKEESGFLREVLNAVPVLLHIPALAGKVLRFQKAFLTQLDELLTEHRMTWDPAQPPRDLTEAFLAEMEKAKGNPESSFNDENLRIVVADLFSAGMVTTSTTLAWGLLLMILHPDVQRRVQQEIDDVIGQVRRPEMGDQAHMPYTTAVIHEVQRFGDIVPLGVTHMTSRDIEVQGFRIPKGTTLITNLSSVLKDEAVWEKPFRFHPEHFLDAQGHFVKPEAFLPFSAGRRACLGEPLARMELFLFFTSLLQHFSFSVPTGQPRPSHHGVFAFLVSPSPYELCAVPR
On the % scale 0 is the no-effect control and ±100 the full control effect.

Structure (SMILES)	activity, negative = inhibition	AC50
CCOc1ccc(Cl)cc1CNCCNCCO	–	11.2 µM (active)
CNc1ncnc2ccc(-c3ccccc3CN(C)C)cc12	–	10 µM (active)
O=C(CNC(=O)c1ccco1)OC(C(=O)c1ccccc1)c1ccccc1 (stereo not drawn)	-7.29%	–
Clc1ccccc1-c1nc(NCc2cccnc2)c2ccccc2n1	–	20 µM (active)
COc1ccc(C(=O)N2CCC3(CC2)CN(C(=O)Nc2ccccc2)C3)cc1	-0.471%	–
COC(=O)c1ccc2ccn(CC(=O)NC3CCCCC3)c2c1	-13.2%	–
Cc1cnc(CNc2cc(-c3ccc(C(=O)N(C)C)cc3)ncn2)cn1	8.03%	–
COc1cccc(C(C#N)N2N=C(C)CC2(C)C)c1O (stereo not drawn)	-3.53%	–
COc1ccc(-n2nnnc2-c2cn(C)nc2C(F)(F)F)cc1	-7.4%	–
CN(C)c1ncc2nc(-c3ccc(F)cc3)c(=O)n(C3CC3)c2n1	7.11%	–
CC1(C)CC(=O)C2=C(C1)Nc1cc3c(cc1C2c1ccc(F)cc1)OCO3 (stereo not drawn)	–	7.08 µM (active)
O=C1CSC(c2ccccn2)N1c1ccc(Cl)c(Cl)c1 (stereo not drawn)	-11.2%	–
Cc1ccc2ncc([N+](=O)[O-])n2c1	0.899%	–
Cc1nc2cnc(Oc3cccc(Cl)c3)nc2n(CCC#N)c1=O	-5.99%	–
FC(F)(F)c1ccccc1-c1nc(Nc2ccncc2)c2ccccc2n1	–	25.1 µM (active)
CN(C)Cc1ccccc1-c1cncnc1NCc1cccnc1	–	6.31 µM (active)
Cc1cnc(CNc2cc(-c3cccnc3)ncn2)cn1	-6.26%	–
Nc1cc(=O)nc(SCC(=O)Nc2cccc3ccccc23)n1CCc1ccccc1	-26.3%	–
Cc1ccc(C)c(-n2c(Cc3cc(=O)[nH]c(=O)[nH]3)nnc2SCC(=O)NCC2CCCO2)c1 (stereo not drawn)	5.39%	–
O=C(COc1ccc2ccccc2c1)N1CCN(C(=O)c2cccnc2)CC1	7.67%	–
O=C(COc1ccc(Cl)cc1)NCCC1=CCCCC1	-19.8%	–
CC1Cc2ccccc2N1C(=O)c1cc2c(=O)n3ccccc3nc2n1C (stereo not drawn)	-9.59%	–
CCOC(=O)c1c2ccc(OCC(=O)N/N=C/c3ccc(Cl)cc3)cc2n2ccccc12	-6.7%	–

Structure (SMILES)	activity, negative = inhibition	AC50
CCOC(=O)/C(C#N)=C1/C=CN(C)C=N1	16.9%	–
Cc1cc(Cl)ccc1Oc1ncc(-c2ccc(Cl)cc2)cn1	24%	–
Cc1noc(C)c1C(=O)N1CCC2(CCCN(Cc3ccccc3)C2)CC1	6.55%	–
CCCCOC(=O)Nc1nc2ccccc2s1	-9.05%	–
CN1CCN(c2ncc3nc(-c4cn(C)c5ccccc45)c(=O)n(-c4ccccc4)c3n2)CC1	-15.3%	–
CCOC(=O)c1c(C)nc2c(c1-c1ccccc1)C(=O)CC(C)(C)C2	-2.11%	–
COc1ccc(CNc2ccnc(-c3ccc4c(c3)OCO4)n2)c(OC)c1	–	10 µM (active)
COc1ccccc1CNc1ncncc1-c1cccc(C#N)c1	–	15.8 µM (active)
O=C(O)[C@@H](S)[C@H](S)C(=O)O	-4.31% [at 11.4 µM]	–
COc1ccc(-n2c(=O)c(-c3cn(C)c4ccccc34)nc3cncnc32)cc1	-5.82%	–
CCN1CCN(CCC(=O)Nc2cccc(OC)c2)CC1	-7.68%	–
COc1cccc(C=NC=Nc2cccc(OC)c2)c1	-0.017%	–
CCC1C(=O)OCC1Cc1cncn1C (stereo not drawn)	–	inactive
Cc1ccc(-n2ccc(=O)c(-c3ccnc(SCc4cccc(Cl)c4)n3)n2)cc1	-22.4%	–
Cc1noc(C)c1-c1ccc2ncnc(N3CCOCC3)c2c1	8.01%	–
Cc1noc(C)c1CS(=O)(=O)c1ccc(Br)cc1	-11.4%	–
COc1ccc(NC(=O)N2CCCC3(CCN(C(=O)c4c(C)noc4C)CC3)C2)cc1	–	10 µM (active)
C=CCNC(=O)C1CCN(S(=O)(=O)CC)CC1	-8.48%	–
CCCCNCCOCCSc1ccc(Cl)cc1	–	1.58 µM (active)
Cc1nnsc1SC(C)C(=O)O (stereo not drawn)	-11%	–
Nc1ncnc2c1nc(Sc1ccc(Cl)cc1)n2[C@@H]1O[C@H]2COP(=O)(O)O[C@@H]2[C@H]1O	-5.59%	–
O=c1c(-c2ccccc2)nc2cncnc2n1C1CC1	-0.578%	–
C[C@H]1CCCC=CC2C[C@H](OC(=O)CN(C)C)C[C@@H]2[C@@H](O)/C=C\C(=O)O1 (stereo partly drawn)	9.34% [at 11.4 µM]	–

Structure (SMILES)	activity, negative = inhibition	AC50
CNc1cc(-c2ccccc2C(F)(F)F)ncn1	-2.24%	–
COC(=O)c1ccc(NC(=O)Cn2nc(-c3ccncc3)nc2SCC(=O)Nc2nccs2)cc1	–	10 µM (active)
CCNc1ncc2nc(-c3ccc(Cl)cc3)c(=O)n(Cc3ccc(F)cc3)c2n1	-0.819%	–
C=CCNC(=S)N1CCN(c2ncc3c(=O)c(C(=O)O)cn(CC)c3n2)CC1	-0.755%	–
Cc1cccc(CNc2ncnc3ccc(-c4ccc5c(c4)OCO5)cc23)c1	–	0.501 µM (active)
CCNc1ncc2nc(-c3cc(F)cc(F)c3)c(=O)n(CCc3ccccc3)c2n1	–	15.8 µM (active)
CO[C@@H]1COC(=O)C/C=C\[C@H](C)[C@H](OC)COC(=O)[C@H]2CCCN2C(=O)C/C=C\[C@H]1C	6.57% [at 11.4 µM]	–
OC[C@@H](O)CN1CCN(c2ccccc2)CC1	-10.7% [at 25.6 µM]	–
O=C(CNC(=O)c1cccs1)NCC(=O)OCc1ccc(Cl)cc1Cl	–	3.55 µM (active)
NCC(=O)N[C@H](CO)C(=O)O (H-Gly-[dS]-OH)	6.25% [at 11.4 µM]	–
CN1CCCN(S(=O)(=O)c2ccc3c(c2)OCCO3)CC1	-11%	–
O=C(Nc1ccc(Cl)c(C(F)(F)F)c1)C1CCCN(S(=O)(=O)c2cnc[nH]2)C1 (stereo not drawn)	–	3.98 µM (active)
Cc1cccc(CNc2ncnc3ccc(-c4cccnc4)cc23)c1	–	12.6 µM (active)
O=C(c1ccco1)N1CCN(C(=O)c2nn3cccnc3c2Cl)CC1	0.557%	–
COc1ccccc1Nc1nc(-c2sc(NC(=O)c3ccccc3)nc2C)cs1	-0.255%	–
COc1ccc(CCNC(=O)C2CCN(S(=O)(=O)c3cccc4nsnc34)CC2)cc1OC	-16.1%	–
CN(C)C(=O)c1ccc(-c2cc(NCc3cccnc3)ncn2)cc1	-7.64%	–
N#CC1=C(N)OC2=C(C(=O)CCC2)C12CCC1(CC2)OCCO1	-8.51%	–
COc1ccccc1CN1CCC2(CC1)CCN(S(C)(=O)=O)CC2	–	0.02 µM (active)
CCC(c1nnnn1CC1CCCO1)N(CCN1CCOCC1)Cc1cc2cc(C)ccc2[nH]c1=O (stereo not drawn)	-8.76%	–
CCCC(=O)Nc1cc(-c2cn3cccnc3n2)ccc1OC	-19.8%	–
CCOc1ccc(-c2nnc3n2N=C(c2ccc(OC)cc2)CS3)cc1	3.29%	–
